Compound activity (PubChem)
Dicer processing – inhibitors of Dicer pre-microRNA processing, primary screen, biochemical, cat-ELCCA, chemiluminescence. z-score at 25 µM. Endoribonuclease Dicer (Homo sapiens), Q9UPY3. cat-ELCCA pre-miR-21 Dicer processing; hits give high values. 47,000 compounds, 6% hits; in the data active = z-score above about 3, passing the limit was not always enough;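 note: plate controls were vehicle for no effect and no enzyme for full effect; higher signal means more uncleaved substrate so more Dicer inhibition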
Target sequence (Q9UPY3 whole entry, looked up): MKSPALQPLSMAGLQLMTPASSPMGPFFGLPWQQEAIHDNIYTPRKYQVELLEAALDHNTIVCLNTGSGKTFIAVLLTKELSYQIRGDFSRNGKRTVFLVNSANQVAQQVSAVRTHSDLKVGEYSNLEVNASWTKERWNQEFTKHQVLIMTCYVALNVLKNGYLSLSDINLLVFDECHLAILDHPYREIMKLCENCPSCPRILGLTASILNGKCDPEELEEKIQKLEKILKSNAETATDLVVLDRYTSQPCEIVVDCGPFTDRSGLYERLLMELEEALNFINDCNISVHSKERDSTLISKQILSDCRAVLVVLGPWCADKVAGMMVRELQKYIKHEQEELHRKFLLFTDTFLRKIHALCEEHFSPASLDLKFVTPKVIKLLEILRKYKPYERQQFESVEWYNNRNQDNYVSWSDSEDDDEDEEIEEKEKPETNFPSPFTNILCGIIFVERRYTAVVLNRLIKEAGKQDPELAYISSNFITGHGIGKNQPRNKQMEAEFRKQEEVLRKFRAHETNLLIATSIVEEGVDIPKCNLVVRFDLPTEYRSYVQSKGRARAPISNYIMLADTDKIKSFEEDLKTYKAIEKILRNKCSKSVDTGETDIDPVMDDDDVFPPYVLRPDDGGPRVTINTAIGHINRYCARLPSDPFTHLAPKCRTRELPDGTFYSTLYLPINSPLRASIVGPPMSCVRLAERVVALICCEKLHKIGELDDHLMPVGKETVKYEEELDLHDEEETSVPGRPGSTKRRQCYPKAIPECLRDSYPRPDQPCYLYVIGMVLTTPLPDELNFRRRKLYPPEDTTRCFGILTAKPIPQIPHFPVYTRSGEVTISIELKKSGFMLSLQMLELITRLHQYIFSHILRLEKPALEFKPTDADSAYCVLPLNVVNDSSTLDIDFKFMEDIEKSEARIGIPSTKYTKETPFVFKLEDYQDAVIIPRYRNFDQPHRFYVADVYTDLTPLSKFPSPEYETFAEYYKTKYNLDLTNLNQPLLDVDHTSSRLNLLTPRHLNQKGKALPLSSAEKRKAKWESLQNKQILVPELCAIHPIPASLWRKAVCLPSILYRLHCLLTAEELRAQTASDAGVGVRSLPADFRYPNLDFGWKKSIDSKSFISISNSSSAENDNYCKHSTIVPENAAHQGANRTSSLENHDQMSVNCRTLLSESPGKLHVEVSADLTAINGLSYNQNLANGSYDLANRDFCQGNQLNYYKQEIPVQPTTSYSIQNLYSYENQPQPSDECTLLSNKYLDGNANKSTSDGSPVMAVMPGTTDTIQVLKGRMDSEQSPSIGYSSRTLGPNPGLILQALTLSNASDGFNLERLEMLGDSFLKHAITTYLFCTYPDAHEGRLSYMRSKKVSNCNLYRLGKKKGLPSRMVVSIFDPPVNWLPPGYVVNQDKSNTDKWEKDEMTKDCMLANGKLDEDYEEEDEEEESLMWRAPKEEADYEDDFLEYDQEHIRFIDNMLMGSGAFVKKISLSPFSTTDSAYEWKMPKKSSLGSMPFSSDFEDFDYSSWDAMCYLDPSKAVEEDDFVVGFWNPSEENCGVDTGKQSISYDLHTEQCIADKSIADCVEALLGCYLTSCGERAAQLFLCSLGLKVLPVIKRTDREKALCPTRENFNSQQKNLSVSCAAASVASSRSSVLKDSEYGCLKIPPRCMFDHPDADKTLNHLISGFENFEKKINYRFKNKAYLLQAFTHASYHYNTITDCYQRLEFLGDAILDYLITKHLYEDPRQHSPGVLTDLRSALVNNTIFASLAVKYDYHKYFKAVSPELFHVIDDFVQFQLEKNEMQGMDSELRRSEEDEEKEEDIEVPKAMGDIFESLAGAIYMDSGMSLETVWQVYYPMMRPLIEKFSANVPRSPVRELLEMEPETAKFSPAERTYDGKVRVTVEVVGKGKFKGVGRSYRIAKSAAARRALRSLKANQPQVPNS
* marks the source's active call; other numbers are inactive results. Shown is part of a subset that was picked to be rich in hits.

SMILES | Dicer processing
Cc1onc(-c2c(Cl)cccc2Cl)c1NC(=O)NC(=O)C12CC3CC(CC(C3)C1)C2 | 0.74
O=C(c1nn2c(c1Br)NC(c1ccccc1)CC2C(F)(F)F)N1CCOCC1 (stereo not given) | 5.2*
CCOC(=O)Cc1csc(NC(=O)COCC(=O)O)n1 | 0.3
Cc1ccc(Nc2nc(N)nc(COc3cccc4cccnc34)n2)cc1 | 0.2
CCOC(=O)c1nc(-c2ccccc2)sc1-c1ccnn1C(=O)Nc1ccc(Cl)cc1 | 0.35
CCNc1nc(-c2ccc(Cl)cc2)c(-c2ccc(C)cc2)s1 | -2.2
CCS(=O)(=O)N1CCN(Cc2cc(Br)ccc2O)CC1 | 4.9*
Cc1c(C(=O)Nc2ccc(Cl)cc2)cc(-c2ccccc2)n1-c1ccccc1 | -0.69
CSCCC1Oc2ccc(Br)cc2C2CC(c3ccccc3O)=NN12 (stereo not given) | 11*
Cc1ccc(-c2ccn(-c3ccc(C)c(Cl)c3)c(=S)n2)cc1 | 2.3
CC(=O)Nc1nc(C)c(-c2csc(Nc3ccc(O)cc3)n2)s1 | -2.7
CN(CCOC(=O)c1cc2ccccc2o1)C(C)(C)C | 2.7
CC1(C)Cc2c(c(N3CCOCC3)nc3sc4c(NCCCO)ncnc4c23)CO1 | 7
COc1cccc(C2Oc3ccccc3C3CC(c4ccccc4O)=NN32)c1 (stereo not given) | 3.8
N#Cc1ccc(CNC(=S)Nc2cc(Cl)ccc2Cl)cc1 | 1.2
C=C1SC(Nc2ccccc2OC)=NC1(C)C | -1.3
CC(C)OC(=O)CSC1=C(C#N)C(c2ccccc2Cl)CC(=O)N1 (stereo not given) | 0.55
O=S(=O)(Nc1nc2ccccc2nc1NCc1ccccc1)c1ccc(Cl)cc1 | 6*
CCCN1C(=O)C2(/C(=C(/O)c3ccc(C)cc3)C(=O)C(=O)N2CCOC)c2ccccc21 (stereo not given) | 1.2
Cc1ccc(S(=O)(=O)N2CCN(S(=O)(=O)c3ccc4ccccc4c3)CC2)cc1 | 3.4*
O=C(Cc1c(F)cccc1Cl)NC(=O)Nc1ccc(Cl)cc1 | 0.22
O=C(CC(=O)c1ccccc1O)c1ccc(Cl)cc1 | -1
CCOC(=O)c1cc(=O)c2c(O)cccc2o1 | -0.64
FC(F)(F)Oc1ccc(CSc2nc3cc(Cl)c(Cl)cc3[nH]2)cc1 | -0.5
O=C(CC1(O)C(=O)N(CCc2ccccc2)c2ccc(Cl)cc21)c1ccccc1O (stereo not given) | 0.65
SMILES | Dicer processing
O=C(Nc1nc2c(-c3ccccc3)c(C(F)(F)F)sc2s1)c1ccc(Cl)cc1 | 0.43
CC(C)(C)NNC(=O)c1ccccc1N | -1.3
C[C@H]1O[C@@H](n2cc(F)c(=O)[nH]c2=O)[C@H](O)[C@@H]1O | 3.1*
Cc1cc(NS(=O)(=O)c2ccc(NS(=O)(=O)c3cc(C)c(Cl)cc3Cl)cc2)no1 | -0.3
CCOC(=O)N1c2ccccc2Sc2ccccc21 | 0.27
CCOC(=O)NC(Nc1ccccc1F)(C(=O)OCC)C(F)(F)F (stereo not given) | -0.32
CN(C)C(=O)c1cc([N+](=O)[O-])cc2c1-c1ccc([N+](=O)[O-])cc1C2=O | -0.96
O=C(CC1(O)C(=O)N(Cc2ccccc2)c2ccc(Br)cc21)c1cccnc1 (stereo not given) | 2.6
CC1(C)Cc2c(sc3ncn4nc(-c5ccncc5)nc4c23)C(C)(C)N1 | 0.58
COC(=O)Nc1cc(C)nc2ccccc12 | -0.2
O=C(O)c1cc2cccc([N+](=O)[O-])c2[nH]1 | 132*
O=C1C2ON(c3ccccc3)C(c3ccc(F)cc3)C2C(=O)N1Cc1ccccc1 (stereo not given) | 0.11
Cc1onc(-c2ccccc2)c1C(=O)OCC(=O)c1ccc(Br)cc1 | -1.1
COC(=O)c1cccc(C(=O)Oc2ccc(OC)cc2)n1 | 0.13
NC(=O)COc1ccc(C2c3c(oc4ccccc4c3=O)C(=O)N2Cc2ccc3c(c2)OCO3)cc1 (stereo not given) | -1.4
C=CCN(C#N)c1nc(NC(C)C)nc(NC(C)C)n1 | 6.5*
CC1CN(C(=O)c2cc3n(n2)C(C(F)(F)F)CC(c2ccco2)N3)CC(C)O1 (stereo not given) | 1.7
O=C(Nc1ccc(-n2nc(C(F)(F)F)cc2C(F)(F)F)cc1)Nc1ccc(F)cc1F | -0.72
O=C(CSc1nncn1-c1ccc(OCc2ccccc2)cc1)Nc1ccccc1 | -1.2
N#CC(C#N)=NNc1cc(C(F)(F)F)ccc1OCC(F)(F)F | 2.2
Cc1ccccc1NC(=S)NNC(=O)c1ccccc1Cl | 0.06
C/C(=N/NC(=O)c1ccccc1)C(=O)O | 3.3*
CCCOc1ccc(C2c3c(oc4ccccc4c3=O)C(=O)N2c2nnc(C)s2)cc1 (stereo not given) | -0.01
O=S(=O)(c1ccc2ccccc2c1)N1CCN(Cc2ccc3c(c2)OCO3)CC1 | 6.6*
CN1CCN(C(=O)CCC(=O)O)CC1 | -0.72
SMILES | Dicer processing
O=C(N1CCN(CCO)CC1)N1c2ccccc2C=Cc2ccccc21 | -0.57
CCCCCCN1C(=O)C(=O)c2ccccc21 | 1
O=C(NNc1nc(-c2cccc([N+](=O)[O-])c2)cs1)c1ccccc1Cl | -0.14
CN1C(=O)COc2ccc(-c3ccnc4cc(-c5ccc(Cl)cc5)nn34)cc21 | -1.7
COc1ccc(C(=O)CC(=O)c2cc(Cl)ccc2O)cc1OC | -0.7
CN(C)c1ccc(-c2nnc(-c3ccccc3)o2)cc1 | 4.2*
c1ccc(C2CCCC(c3ccccc3)S2)cc1 (stereo not given) | 4.8*
CC(NS(=O)(=O)c1ccc(Oc2c(Cl)cccc2[N+](=O)[O-])cc1)c1ccccc1 (stereo not given) | -0.24
C=CCN1C(=O)C2(/C(=C(/O)c3ccc(C)c(F)c3)C(=O)C(=O)N2CCOC)c2ccccc21 (stereo not given) | -0.51
Cc1ccc(/C(O)=C2\C(=O)C(=O)N(CCCN(C)C)C2c2ccc(C)cc2)cc1 (stereo not given) | 2.9
O=S(=O)(NC1CCN(Cc2ccccc2)CC1)c1cc(Cl)c(Cl)cc1Cl | -1.3
Cc1nc2c(cnn2-c2ccccc2)c(=O)n1/N=C/c1ccccc1 | -0.04
